In the supplement of paper PMC6555819:

Tested on: PPARg:RXRa 90nM:30nM, anti-RXR (NR concentration 90 nM, RXRa partner concentration 30 nM)
Assay: PBM binding z-score (relative to random genomic background probes); higher = stronger binding; sequences stand for … in GC…GCGATTGACAGCGTAGAATGAAGG
Outline: (§1)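 Ligand-free nuclear receptor dimers were applied to custom Agilent 4×180K protein-binding microarrays whose double-stranded probes carried direct-repeat seeds, single-nucleotide variants, half-site ablations and random human genomic background sequences in 34-nt variable regions. Incubation lasted 1 h. Binding z-scores were computed against the random background probes from regression-normalized fluorescence.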

| Sequence | PBM binding z-score |
| --- | --- |
| ATATGTAGGTTATCGGGGCATTCAGTTTGCGCAT | 4.06 |
| TCTAGTTGGTCAAATGTCACACACTCGAAATGCG | 7.55 |
| CTACCAAGGTGAACAAGGTCGTTGGTTACTATTC | 0.758 |
| TCTTGTAGGTCAGCAGGTTAAGAAAGCTGGCCAA | 5.71 |
| CGAACTTGGTCAGAACAGGACAGTGAAGGATGAT | -0.55 |
| ACAGACAGGTGAGTGAAGGTAACTGAGCTGGACG | -0.11 |
| TCTATTAGTTGAAGGGCATCCGACGAGTCCGTTT | 2.78 |
| AGTCAAAGTTCATCTAGGTAAAGTAAGATATGCT | 5.54 |
| CCTTACGGGTCAAGGTTACAGCACGGGTGGTACG | 3.87 |
| CAAACTACGTCAAGGTCAAAGTCGGTTTGTGCCA | 1.7 |
| CCTCGGAGGACATCAGGAGGTCAGAGCTGCCAGA | -0.136 |
| AGAACGAGGGCAATGAGTTGGTAGCACGGGTGGC | 0.196 |
| AGTTAAAGTTCAGGACGAGGTAACGTAAAGCACG | 2.14 |
| ACAGACAGGTGAGTGCAGGTAACTCAGCTGGACG | -0.571 |
| TCATATAGGTAAAAGGTGAAAGCCGGTGTGGTAA | 9.1 |
| GCTGCTTGGTCAGGTTGGTCAGCTAACGGGTACG | -1.09 |
| CCTTACGGGTCACTCCAGGTTAGAGCATCGGAGT | 2.54 |
| CCTACTGGGCCAAAAAGGACATTGATGCCGATAA | 1.17 |

Tested on: PPARg:RXRa DBDmut IVT, anti-RXR (DBD mutation: RXRa K156A/R161A, NR concentration 270 nM, RXRa partner concentration 90 nM)
Assay: as above
Outline: as §1

| Sequence | PBM binding z-score |
| --- | --- |
| CTACCAAGGTGAACAAGGTCGTTGACTACTATTC | 2.76 |
| GCTAGCTGGTCAGTAAAAGGTCACACACCGGTCG | 0.546 |
| AGTCAAAGTTCACTAGGTAACGTCAGATTCAGCT | 2.77 |
| CTCGAAAGGTAGGTTGAGGTGAGTATACGGATAA | -0.151 |
| TCATATAGGTAAATGCGAGGTGAAAGTCCGATCT | 4.13 |
| TAGCCTAGGGCATTGGGCCAGTATAGTACGCATC | 0.771 |
| ATCTCTAGGTAAAGTTCAGTAAAAGATCGATAGA | 2.04 |
| CAGCCTAGGTCAGGGCTAGTATAGGAGGAACGTT | 1.32 |
| CAGACTAGGTCAGGGCCAGTATAGGAGGAACGTT | 5.95 |
| CCTCGGAGGACAGAAGGTCAGAGTTGTCCGCTTT | 0.283 |
| CTCGAAAGGTCGGTTGAGGTGAGTATCCGGATAA | 0.135 |
| ATCGAAAGGTCGAGGTGAGTATAGAGAAAGGGAA | 0.752 |
| AATACAGGGTCATCGTAGGCCAAAGTACGCACAG | 2.81 |
| CGTCCAAGCTCAATGCTAGGTCAGTGAAAGCATT | 0.189 |
| ATCTCTAGGTAAAGATAGTTCAGTGACTGCAAAT | 2.25 |
| TCTATTAGTTGAAGGGCAACCGGCGAGTCCGTTT | 2.36 |
| CTCGAAACGTCGGTTGAGGTGAGTATACGGATAA | -0.197 |
| ACTAGCAGGCCAAGGGACACTCAAGATTAGTCCG | 0.487 |
| TTACCAAGGTTAAGGTCGTTGATCCCTCTGTAGA | 0.95 |
| GCTGCTAGGTCAGGTTGGACAGCTAACGGGTACG | 2.44 |

| Sequence | PBM binding z-score |
| --- | --- |
| GCTATTCGTTGAAAGGGCAACCGAATGATTCTCG | 0.00432 |
| CAAACTAGGTCAAAGGTCAATGTCGAGCCAACCA | 8.75 |
| ATATGTAGGTTATCGGGGCATTCAGTTTGCGCAT | 7.24 |
| TCTAGTTGGTCAAATGTCACACACTCGAAATGCG | 2.7 |
| CTACCAAGGTGAACAAGGTCGTTGGTTACTATTC | 1.96 |
| TCTTGTAGGTCAGCAGGTTAAGAAAGCTGGCCAA | 6.85 |
| CGAACTTGGTCAGAACAGGACAGTGAAGGATGAT | -0.158 |
| ACAGACAGGTGAGTGAAGGTAACTGAGCTGGACG | 0.252 |
| TCTATTAGTTGAAGGGCATCCGACGAGTCCGTTT | 2.32 |
| AGTCAAAGTTCATCTAGGTAAAGTAAGATATGCT | 1.06 |
| CCTTACGGGTCAAGGTTACAGCACGGGTGGTACG | 2.05 |
| CAAACTACGTCAAGGTCAAAGTCGGTTTGTGCCA | 0.822 |
| CCTCGGAGGACATCAGGAGGTCAGAGCTGCCAGA | -0.368 |
| AGAACGAGGGCAATGAGTTGGTAGCACGGGTGGC | 3.11 |
| AGTTAAAGTTCAGGACGAGGTAACGTAAAGCACG | -0.314 |
| ACAGACAGGTGAGTGCAGGTAACTCAGCTGGACG | 0.771 |
| TCATATAGGTAAAAGGTGAAAGCCGGTGTGGTAA | 5.44 |
| GCTGCTTGGTCAGGTTGGTCAGCTAACGGGTACG | -0.165 |
| CCTTACGGGTCACTCCAGGTTAGAGCATCGGAGT | 2.67 |
| CCTACTGGGCCAAAAAGGACATTGATGCCGATAA | 3.5 |
